# Screens as filed in PubChem.
# Many of the other results were omitted from the sample, so hits are more common in it than they were.
# Giardia FBPA inh: inhibitors of Giardia lamblia fructose-1,6-bisphosphate aldolase | AID 2451 | 290,000 tested, 0.71% active | purified Giardia FBPA | Potency, µM (highest dose often 59.6 µM), inactives show top-dose activity, negative = inhibition, usual class: inhibitors; note: potency is the fitted concentration of half-maximal effect; % is set by controls: 0 for no effect and ±100 for the full control effect; nearly all actives have a fitted effect of over 55% in size
# Target sequence (A8B2U2 whole entry, looked up): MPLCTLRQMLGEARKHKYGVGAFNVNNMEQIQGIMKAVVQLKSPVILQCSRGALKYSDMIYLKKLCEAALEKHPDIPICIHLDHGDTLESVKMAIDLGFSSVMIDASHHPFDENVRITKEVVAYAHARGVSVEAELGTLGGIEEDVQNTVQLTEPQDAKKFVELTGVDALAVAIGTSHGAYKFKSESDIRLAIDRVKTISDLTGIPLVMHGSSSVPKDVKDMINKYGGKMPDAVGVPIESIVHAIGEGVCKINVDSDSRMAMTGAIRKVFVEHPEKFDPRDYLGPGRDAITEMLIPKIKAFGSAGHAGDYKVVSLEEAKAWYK
#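 40 nM FBPA preincubated 10 min at RT with compound (up to 57.5 uM final), then substrate plus GAPDH/TPI/NAD/arsenate coupling and diaphorase/resazurin added. Fluorescence read after 20 min at RT, 525/598 nm.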
# Cycloheximide cs: counter-screen for Shiga toxin inhibitors: cycloheximide protein synthesis inhibition. cell reporter, cycloheximide protein synthesis inhibition counterscreen. max response, %. 300,000 tested, 12% active; in the data active = max response mostly above about 13%, no sharp cut-off; inactive = mostly below about 14%; note: read at 38.3 µM for the half of the compounds with a filed dose; 0% is about no effect
# LmPK inh: inhibitors of Leishmania mexicana pyruvate kinase; Q27686; purified LmPK, Kinase-Glo ATP luminescence, 1 h; Potency, µM (doses to about 57.5 µM), without a hit: at the highest dose activity change, negative = inhibition, hits mostly inhibitors; 290,000 tested, 0.37% active; note: potency is the fitted concentration of half-maximal effect; % is set by controls: 0 for no effect and ±100 for the full control effect
#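 Purified LmPK (0.1 nM) converted ADP (0.1 mM) to ATP with PEP (0.5 mM) in imidazole buffer pH 7.2 with KCl and MgCl2, 1 h at room temperature. ATP was read by Kinase-Glo luminescence; data normalized to uninhibited and no-enzyme controls.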
# Sm TGR inh: inhibitors of Schistosoma mansoni thioredoxin glutathione reductase; Q962Y6; purified TGR, DTNB reduction, TNB absorbance 405 nm; Potency, µM (highest dose often 114 µM), for the others: top-dose activity change, negative = inhibition, usual class: inhibitors; 360,000 tested, 3% active; AID 485364; note: potency is the fitted concentration of half-maximal effect; % is set by controls: 0 for no effect and ±100 for the full control effect; nearly all actives have a fitted effect of over 60% in size
#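 TGR 20 nM + NADPH 100 uM (dispensed conc.), cpd preinc 15 min RT; start with NADPH (500 uM addition) then DTNB (15 mM addition). Kinetic TNB absorbance, 405 nm filter. Four-parameter Hill fit across titration.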
# TbPYK inhibitor: blocks Trypanosoma brucei pyruvate kinase. Potency, µM (titrated, usually from 76.8 µM), for the others: at the top dose activity, negative = inhibition, actives largely listed as inhibitors. TbPYK enzyme, Kinase-Glo Plus ATP luminescence, 45 min. Q57TT1. AID 624173. 410,000 tested, 0.12% active; note: potency is the fitted concentration of half-maximal effect; % is set by controls: 0 for no effect and ±100 for the full control effect; nearly all actives have a fitted effect of over 50% in size
#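 Readout: single end-point luminescence (Kinase-Glo Plus, 10 min). Reaction conditions were TbPYK/substrate plus 130 uM ADP, 45 min at RT, pH 7.2 TEA buffer. No-enzyme wells served as controls, and data were normalized before concentration-response fitting.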
# Shiga inhibitor: inhibitors of Shiga toxin in Vero cells; Vero cells, Shiga toxin protein synthesis inhibition reporter; AID 2315; inhibition, % at 38.7 µM; 290,000 tested, 9.2% active; in the data active = inhibition mostly above about 28%, no sharp cut-off; inactive = mostly below about 43%; note: 0% is about no effect
# An asterisk follows results filed as active; ? = inconclusive; . = no result shown; [ ] = remark or other dose. Unless noted, calls come from the whole dose curve; as a rule, active = well fitted curve in the direction sought with a large enough effect; inconclusive = small, poorly fitted or top-dose-only effect, or another doubt; inactive = no such curve, though single readings can be large; an effect the other way counts as inactive or inconclusive.
SMILES,Giardia FBPA inh,Cycloheximide cs,LmPK inh,Sm TGR inh,TbPYK inhibitor,Shiga inhibitor
CN1CCc2c(sc(/N=C/c3c[nH]c4ccccc34)c2C(N)=O)C1,?,12,0%,7%,-10%,16
CSCC[C@H](N)C(=O)N[C@@H](CO)C(=O)N[C@@H](CCCN=C(N)N)C(=O)N1CCC[C@H]1C(=O)N[C@@H](C)C(=O)N[C@@H](CS)C(=O)N1CCC[C@H]1C(=O)N[C@@H](CC(N)=O)C(=O)N[C@@H](CC(=O)O)C(=O)N[C@@H](CCCCN)C(=O)N[C@@H](Cc1ccc(O)cc1)C(=O)N[C@@H](CCC(=O)O)C(=O)O,0%,-6,.,.,.,-6
CCCCNC(=O)c1ccc2nc(-c3ccco3)c(-c3ccco3)nc2c1,?,-2,3%,7.9µM*,?,15
Clc1ccc(-c2csc(N3CCSCC3)n2)cc1,2%,35*,0%,5%,-1%,114*
O=C(NCCc1ccccc1)C(=O)NCc1ccncc1,-1%,-2,-2%,20%,3%,15
Cc1ccc(N2C(=O)[C@@H]3C(c4ccc(F)cc4)=NO[C@@H]3C2=O)cc1,4%,-3,-3%,-8%,3%,13
O=C(NC(=S)Nc1ccc(Cc2ccncc2)cc1)c1ccccc1F,-22%,24*,3%,.,-8%,41
N#Cc1ccccc1NC(=O)COC(=O)c1ccc2c(c1)OCCO2,-2%,19*,-1%,4%,2%,29
Nc1cc(F)ccc1N1CCCCCC1,-27%,12,-6%,-25%,2%,-10
Cc1cc2ccccn2c1C(=O)c1ccccc1Br,0%,6,1%,-5%,-1%,-8
COc1ccccc1/C=C/c1nc(C#N)c(N2CCN(c3ccccc3)CC2)o1,.,.,.,1%,-3%,.
O=C(Oc1ccc2c(=O)c(Cl)coc2c1)c1cccnc1,4%,1,1%,32µM*,-2%,18
Cc1cc(C)nc(SCC(=O)c2ccc(C)c(C)c2)n1,1%,11*,2%,12%,-6%,25
COC(=O)CCCCCCCCC(=O)Nc1nc2ccccc2s1,5%,-1,5%,10%,-2%,14
O=C(N/C(=C/c1ccco1)C(=O)N1CCc2ccccc21)c1ccco1,-29%,3,1%,32µM*,?,21
CC1(C(=O)NS(=O)(=O)c2cccc(C#N)c2)CCN1C(=O)CC1CCCCC1 (stereo not drawn),.,.,.,.,-1%,.
Cc1ccccc1NS(=O)(=O)c1ccc(Br)s1,.,.,.,-4%,-6%,.
CCN(CC)C1=N/C(=C\c2ccco2)C(=O)N1c1ccccc1,-3%,-1,1%,45µM*,-5%,-1
Cc1nc(-c2ccc(Cl)cc2)sc1C1(C)CC(c2cccc(Cl)c2)=NO1 (stereo not drawn),-8%,17*,3%,0%,-10%,32*
COc1ccc(CCn2c3c(c(=O)[nH]c2=O)C(NC(=O)c2ccc(C(C)(C)C)cc2)(C(F)(F)F)C(=O)N3)cc1OC (stereo not drawn),.,.,.,?,-6%,.
O=C(OCc1ccccc1)N1CCN(C(c2ccnc3ccccc23)c2nnnn2-c2ccc3c(c2)OCCO3)CC1 (stereo not drawn),.,.,.,.,3%,.
Cc1cccc(NC(=O)c2ccc(S(=O)(=O)N(C)C)cc2)c1,0%,16*,5%,-15%,-1%,41
O=C(c1ccc(N2CCOCC2)cc1)c1cccs1,-1%,31*,-30%,3%,-4%,53*
COc1cccc(-c2csc(N3CCN(C(=O)Nc4ccc(Cl)cc4)CC3)n2)c1,-11%,28*,3%,0%,-12%,45*
Cc1ccc2[nH]cc(C(=O)CN3CCN(c4ccccn4)CC3)c2c1,-5%,-5,10%,-33%,-8%,-14
SMILES,Giardia FBPA inh,Cycloheximide cs,LmPK inh,Sm TGR inh,TbPYK inhibitor,Shiga inhibitor
O=C1c2ccccc2C(=O)N1CCc1ccccc1,.,.,.,.,-7%,.
O=C(NC(=O)c1ccccc1)Nc1cccc(S(=O)(=O)N2CCCCC2)c1,7%,-1,0%,8%,-13%,-3
Cc1cccn2c(=O)c(C=O)c(N3CCCCC3)nc12,19%,-1,3%,-15%,-1%,-10
CCOC(=O)c1c(C)oc2ccc(N(C(C)=O)S(=O)(=O)c3c(C)cc(C)cc3C)cc12,.,.,.,4%,6%,.
COc1cccc(C2=Nn3c(nnc3-c3ccccc3C)SC2)c1,10µM*,-1,.,.,.,-8
CCOC(=O)Nc1sc2c(c1C#N)CCCC2,-8%,31*,8%,3%,2%,74*
C=C/C1=C/Cc2ccccc2[C@H](C[N+](=O)[O-])C(C(C)=O)(C(=O)OC)C1 (stereo partly drawn),-4%,.,.,.,.,.
O=[N+]([O-])c1ccc(-[n+]2ccc3ccccc3c2)c([N+](=O)[O-])c1,.,.,.,1.8µM*,-5%,.
Cc1cc(/C=N/NC(=O)c2cccs2)c(C)n1-c1ccccc1,-13%,26*,0%,-6%,0%,11*
CC(=O)C1=NOC2C(=O)N(c3ccccc3)C(=O)C12 (stereo not drawn),-2%,-2,-4%,11µM*,-9%,0
CCN(CC)CCCNC(=O)c1ccc2nc(CCc3ccccc3)oc2c1,.,.,.,3%,-7%,.
Nc1nc2c(s1)CCCCCCCCCC2,-9%,-1,3%,-28%,2%,2
CC1(C)Cc2c(sc(NC(=O)c3ccc(Br)o3)c2C#N)CO1,-10%,45*,-2%,0%,-8%,71*
O=C(CSc1nnc(Cc2ccccc2)o1)NCc1ccco1,2%,-9,4%,45µM*,5%,-21
CCCCOc1ccc(-c2nnn(C(C)C(=O)OCC)n2)cc1 (stereo not drawn),-4%,8,0%,5%,-1%,33
O=C(Nc1ccccc1F)c1cc(Cl)sc1Cl,20%,31*,-1%,10%,-6%,72*
CCOc1ccc(NC(=O)COc2ccccc2)c([N+](=O)[O-])c1,1%,28*,0%,16%,-1%,82*
Cc1cc(Nc2ccc(C)c(C)c2)c2ccccc2n1,0%,-5,9%,-10%,-6%,-8
Cc1cccc(-n2c(O)c(C=NC3CCS(=O)(=O)C3)c3ccccc3c2=O)c1C (stereo not drawn),-4%,9,1%,-2%,-4%,-7
CCN1CC2=C(OC(N)=C(C#N)C2c2cccs2)/C(=C/c2cccs2)C1 (stereo not drawn),?,-1,2%,35µM*,-9%,-16
COc1ccc(N2CCN(C(CNS(=O)(=O)c3c(C)cc(C)cc3C)c3ccco3)CC2)cc1 (stereo not drawn),.,.,.,-6%,-6%,.
CCOC(=O)N1CCC(NC(=O)c2ccc3c(c2)sc2nc(-c4ccc(OC)cc4)cn23)CC1,1%,20*,-7%,5%,.,57*
OCCCCNCc1ccc(OCc2ccc(Cl)cc2Cl)cc1,-1%,-8,0%,6%,-13%,-19
COC1CCN(C(=O)c2ccc3oc(Cc4ccc(Cl)cc4)nc3c2)CC1,7%,10,-3%,-1%,2%,-4
